High-throughput results: PubChem BioAssay, Broad Institute
In the library only some 4.8% were active in any assay of this set; here they are far more common.
HIF act: HIF pathway transcriptional activation; U2OS HRE-luciferase reporter, luminescence; normalized: DMSO 0%, desferrioxamine 100%; activation, % at 7.5 µM (by protocol); actives 0.32% (n = 300,000); AID 1910;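 active = mean activation of at least 10% of the iron chelator positive control signal, with at least half of replicates also reaching 10%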
ALR inh: human ALR oxidase inhibition via reduced H2O2; actives 3.8% (n = 290,000); AID 485317; P55789; purified ALR, DTT oxidation, H2O2 HRP-luminol luminescence; inhibition, % (test concentration not listed);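 active = mean replicate inhibition above about 79%, with every replicate also reaching it, limit read from the data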
Target sequence (P55789 whole entry, looked up): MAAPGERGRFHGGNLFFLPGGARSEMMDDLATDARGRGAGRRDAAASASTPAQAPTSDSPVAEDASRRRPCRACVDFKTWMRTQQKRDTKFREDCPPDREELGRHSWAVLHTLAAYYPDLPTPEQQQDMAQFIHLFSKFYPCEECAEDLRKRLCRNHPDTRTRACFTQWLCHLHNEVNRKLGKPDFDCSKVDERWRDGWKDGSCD
AI-2 QS mod: Vibrio harveyi AI-2 quorum sensing modulation; actives 0.4% (n = 300,000); activity change, % at 7.5 µM; Vibrio harveyi JMH597 AI-2 luminescence/OD600 ratio, 9 h; hits give low values; strain lacks LuxN and CqsS sensors; 0 = neutral-control median; in the data active = activity change below about -75%, passing the limit was not always enough;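 note: luminescence divided by OD600 gain over 9 h not by final OD600 alone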
SUMO Mot1 rescue: blocks SUMOylation pathway, rescuing yeast Mot1-301 growth. S. cerevisiae Mot1-301 growth rescue, ATP luminescence, 38.5C; percent above DMSO median, 100 means doubled. actives 1% (n = 320,000). AID 2716. growth rescue, % at 18.8 µM;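 active = every valid replicate shows activation above 250% relative to neutral control wells; inactive = the rest, any valid replicate at or below 250%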
Mot1 SUMO dose: inhibits SUMO pathway, affecting Mot1-301 yeast growth | S. cerevisiae Mot1-301 galactose growth, ATP luminescence, 24 h; -100 = growth of slx-deleted rescue strain | shares compounds with SUMO Mot1 rescue | 2,300 tested, under 10 active | AID 493004 | growth activity, percent, % at 42 µM;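 active = Signal drops as the depositor expects, and the fitted half-maximal dose is no more than ten times the top valid tested dose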;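 note: more negative values mean stronger growth rescue toward the control strain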
Numbers stand for hits; i = inactive; ? = inconclusive; nt = no result shown; + = active, no number.

SMILES | HIF act | ALR inh | AI-2 QS mod | SUMO Mot1 rescue | Mot1 SUMO dose
Cc1nc(SCC(=O)O)n[nH]1 | i | i | i | + | i
CN(C)c1ccc(/C=C/c2cccc[n+]2[O-])cc1 | i | ? | i | 584 | i
COc1ccccc1NC(=O)COC(=O)CC(C)(C)CC1=NS(=O)(=O)c2ccccc2N1 | i | i | i | 396 | i
COc1cccc(OC)c1C(=O)NC(=O)Nc1c(F)cc(F)cc1F | i | i | i | i | nt
Cc1[nH]oc(=O)c1N=Nc1ccccc1 | i | i | i | 465 | i
Cc1nnc(SCC(=O)Nc2ccc(N3CCOCC3)cc2)n1-c1ccccc1 | i | nt | i | i | nt
O=C(N/N=C/C(Br)=C/c1ccccc1)c1n[nH]c2c1CCC2 | i | i | i | 507.8 | i
CCOc1ccccc1N(CC(=O)Nc1ccccc1C(=O)N1CCCC1)S(C)(=O)=O | i | i | i | 586.3 | i
O=Cc1ccccc1OCCN1CCCC1=O | i | nt | i | 734 | i
O=C(c1cc2c(ccc3ccccc32)oc1=O)N1CCCC1 | i | i | i | 495 | i
O=c1nc2ccc(Cl)cn2c2ccc(S(=O)(=O)N3CCOCC3)cc12 | i | i | i | 577 | i
COc1ccc2c(c1)OC[C@H]1[C@H]2N2C(=O)c3ccccc3NC(=O)[C@@]2(C)[C@H]1c1ccccc1 | nt | i | nt | 639.6 | i
Cc1ccc(S(=O)(=O)N2CCN(C(=O)COC(=O)CSc3ccccc3)CC2)c(C)c1 | i | i | i | i | nt
CCOCCn1c(-c2ccc(OC)cc2)nc2ccccc21 | i | i | i | 477 | i
O=c1[nH]c(/C=C/c2ccccc2F)nc2ccccc12 | i | i | i | i | nt
CC(=O)Nc1ccc(S(=O)(=O)N(C)CC(=O)Nc2ccc(Br)cc2F)cc1 | i | i | i | 513 | i
CCOc1ccc(NS(=O)(=O)c2ccc(C(=O)NCc3cccnc3)cc2)cc1 | i | i | nt | 449 | i
CCN(CC)CCCNC(=O)C1c2ccccc2C(=O)N(CCOC)C1c1ccc(F)cc1 (configuration not stated) | i | nt | i | 691 | i
CC(C(=O)N1CCN(C(=O)c2ccco2)CC1)n1sc2ccccc2c1=O (configuration not stated) | i | i | i | 380 | i
O=C(NCCCn1ccnc1)c1ccc(Cl)cc1 | i | i | i | 574 | i
Cc1ccc(C(=O)N/C(=C/c2ccccc2)C(=O)NCC2CCCO2)cc1 (configuration not stated) | i | i | i | 399 | i
CCOC(=O)c1c(C)oc2cc(Br)c(OC(C)C(=O)OCC)cc12 (configuration not stated) | i | i | i | i | nt
CCCCN(C(=O)c1[nH]c(C)c(C(=O)OCC)c1C)c1c(N)n(CCCC)c(=O)[nH]c1=O | i | i | i | i | nt
COCCCNC(=O)c1cc(C(=O)c2c(-c3c(Cl)cccc3Cl)noc2C)c[nH]1 | i | nt | i | + | i
Cc1ccccc1C(OCC(O)CN1CCN(CCO)CC1)c1ccccc1 (configuration not stated) | i | nt | i | i | nt
SMILES | HIF act | ALR inh | AI-2 QS mod | SUMO Mot1 rescue | Mot1 SUMO dose
Cc1c(C)c2c(c(C)c1O)CCC(C)(C(=O)O)O2 (configuration not stated) | nt | i | nt | 548 | i
COc1ccc(-c2nc(C#N)c(N3CCCCC3)o2)cc1 | i | i | i | i | nt
Cc1ccc2nc(N3CCN(c4cccc(C)c4C)CC3)c3nnnn3c2c1 | i | i | i | i | nt
Cc1ccc([N+](=O)[O-])cc1N=Nc1c(-c2ccc([N+](=O)[O-])cc2)[nH]n(C(N)=S)c1=O | i | nt | i | nt | nt
COc1ccccc1/C=C/C(=O)N1CCN(S(=O)(=O)c2cc(C)ccc2C)CC1 | nt | nt | nt | i | nt
CC1=CC(=O)C=C(C)C1=NOS(=O)(=O)c1ccccc1 | i | nt | i | nt | nt
COc1cc(OC)cc(OC(=O)c2ccc3c(=O)n4c(nc3c2)CCC4)c1 | i | i | i | 359.1 | i
COc1ccc(N=C2SC(C(=O)O)CC(=O)N2Cc2ccc(OC)c(OC)c2)cc1 (configuration not stated) | i | i | i | 529 | i
Cc1nc(S(=O)(=O)c2ccc(Cl)cc2)c(N(C)C)o1 | i | i | i | i | nt
Cc1ccc(C2(C)NC(=O)N(CC(=O)NC(=O)NC(C)C)C2=O)cc1 (configuration not stated) | i | i | i | i | nt
COc1ccccc1N1CCNC(C)C1=O (configuration not stated) | i | i | i | i | nt
N#Cc1ccc2[nH]c(CO)c(-c3ccccc3)c2c1 | i | i | i | + | i
CC(NC(=O)c1cccs1)c1ccc(Br)cc1 (configuration not stated) | i | i | i | 800 | i
CC(C)NC(=O)c1ccccc1-c1ccccc1 | i | i | i | 468 | i
CCCCn1c(N)c(N(CCOC)C(=O)CSc2nnc(C)n2-c2ccc(OC)cc2)c(=O)[nH]c1=O | i | i | i | i | nt
Cc1nc2ccccc2c(=O)n1CC(=O)N1CCOCC1 | i | i | i | 687 | i
COc1cccc(Cn2cnc3c(NS(=O)(=O)c4cccc(Cl)c4Cl)c(C)c(C)cc32)c1 | i | i | i | 410.7 | i
Cn1c(-c2ccc3c(c2)OCO3)cnc1NC(=O)CCC(=O)NCCc1ccccc1 | i | i | i | 676 | i
N#CCCN(C(=O)COC(=O)c1ccc(S(=O)(=O)Nc2ccccc2)cc1)c1ccccc1 | i | i | i | + | i
COc1ccc2c(c1)C(=O)N1[C@H]3c4cc(C)ccc4OC[C@@H]3[C@H](c3ccccc3)[C@]1(C)C(=O)N2 | nt | nt | nt | i | nt
CCOc1ccc(C(C(=O)NC(C)(C)C)N(CCOC)C(=O)CCC(=O)Nc2ccccn2)cc1 (configuration not stated) | i | i | nt | i | nt
Oc1ccc(Br)cc1/C=N/n1c(COc2ccccc2)n[nH]c1=S | i | i | i | 679 | i
C=CCOC(=O)C(C#N)c1nc2ccccc2nc1N1CCN(Cc2ccccc2)CC1 (configuration not stated) | nt | i | i | 501 | i
CCCNC(=O)COC(=O)CCC(=O)c1cccs1 | i | i | i | 422 | i
COc1cc(-c2ccccc2)[nH]c(=S)n1 | nt | i | nt | i | nt
SMILES | HIF act | ALR inh | AI-2 QS mod | SUMO Mot1 rescue | Mot1 SUMO dose
O=C(CSCc1ccc(Br)cc1)NC1CC1 | i | nt | i | i | nt
O=C(O)c1ccc(S(=O)(=O)NCC2CCCO2)cc1 (configuration not stated) | i | i | i | i | nt
COc1ccc(OC)c(NC(=S)NCCN2CCOCC2)c1 | i | i | i | i | nt
Cc1ccc(NC(=O)CN(C)C(=O)c2cc(S(=O)(=O)N(C)C)ccc2N2CCCC2)cc1 | i | i | i | i | nt
Cc1cccc(N2CN=c3s/c(=C\c4ccccn4)c(=O)n3C2)c1 | i | i | i | 441 | i
COc1ccc(OC)c2c1cc(C(=O)N[C@@H](C)C(=O)N[C@@H](C(=O)O)c1ccccc1)n2C | i | i | i | i | nt
CC1=NN(Cc2ccccc2)C(=O)C1C(c1ccc(Cl)cc1)C(C#N)C#N (configuration not stated) | i | i | i | i | nt
CCOc1cc(/C=N\NC(=O)Cn2nnc3ccccc32)ccc1O | i | i | i | i | nt
CN(C)C(=O)CCN1CCOCC1 | nt | i | i | 560 | i
